Laboratory results as given in PubChem BioAssay AID743025 (Vanderbilt Specialized Chemistry Center, 2013).
Values without a mark were called inactive. Active and inactive are the calls of the source.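 Rule for the calls: active = IC50 below 10 µM at human M5 in a calcium flux test, acting as a negative modulator; inactive = the rest.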

Molecular target: Muscarinic acetylcholine receptor M5 (Homo sapiens) (UniProt P08912)
Test: M5 muscarinic receptor negative allosteric modulators, cell-based, single concentration, human M5 (AID 743025)
Conditions: CHO-K1 hM5, ACh EC80 calcium flux, Fluo-4; at 10 µM; hits give low values

Muscarinic acetylcholine receptor M5 (Homo sapiens), sequence (P08912 whole entry, looked up): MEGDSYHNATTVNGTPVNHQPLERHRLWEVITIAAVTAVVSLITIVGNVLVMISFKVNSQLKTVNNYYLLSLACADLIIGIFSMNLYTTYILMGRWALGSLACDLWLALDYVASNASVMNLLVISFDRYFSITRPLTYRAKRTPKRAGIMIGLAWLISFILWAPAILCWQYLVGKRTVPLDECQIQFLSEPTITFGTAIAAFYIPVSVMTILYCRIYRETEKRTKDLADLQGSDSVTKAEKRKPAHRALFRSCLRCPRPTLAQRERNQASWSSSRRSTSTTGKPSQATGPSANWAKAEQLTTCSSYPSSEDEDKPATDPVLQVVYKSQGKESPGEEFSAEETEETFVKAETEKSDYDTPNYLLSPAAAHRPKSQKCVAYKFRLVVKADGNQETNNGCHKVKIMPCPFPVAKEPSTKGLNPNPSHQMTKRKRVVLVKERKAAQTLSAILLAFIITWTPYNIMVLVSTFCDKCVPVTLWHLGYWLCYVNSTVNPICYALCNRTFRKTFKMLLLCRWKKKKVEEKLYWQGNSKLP

SMILES	activity remaining
CSc1cccc(NC(=S)N2CCN3C(=O)c4ccccc4C32c2ccccc2)c1 (stereo not given)	77.7%
COc1cccc(C(=O)N2CCN3C(=O)c4ccccc4C23c2ccc(Cl)cc2)c1 (stereo not given)	17.5% (active)
C=CCN1C[C@H](C)N2C(=O)c3ccccc3[C@@]12c1ccc(Cl)cc1	64.3%
CC(C)(C)NC(=O)N1CCCN2C(=O)c3ccccc3C12c1ccccc1 (stereo not given)	83.3%
O=C(c1ccc(OCc2ccccc2)cc1)N1CCN2C(=O)c3ccccc3C12c1ccccc1 (stereo not given)	75.1%
O=C(c1ccccc1)N1CCCC1c1ccccc1 (stereo not given)	88.8%
O=C(c1cccnc1)N1CCN2C(=O)c3ccccc3C12c1ccccc1 (stereo not given)	74.8%
O=C(c1ccncc1)N1CCN2C(=O)c3ccccc3C12c1ccc(Cl)cc1 (stereo not given)	72.4%
CC(C)Oc1ccc(C(=O)N2CCN3C(=O)c4ccccc4C23c2ccc(Cl)cc2)cc1 (stereo not given)	-1.43% (active)
O=C(c1ccc(C(F)(F)F)cc1)N1CCN2C(=O)c3ncccc3C12c1ccccc1 (stereo not given)	72.2%
O=C(c1ccc(F)cc1Cl)N1CCN2C(=O)c3ccccc3C12c1ccccc1 (stereo not given)	64.1%
O=C(c1ccccn1)N1CCN2C(=O)c3ncccc3C12c1ccccc1 (stereo not given)	73.7%
O=C(c1ccc2c(c1)CCO2)N1CCN2C(=O)c3ccccc3C12c1ccc(Cl)cc1 (stereo not given)	71.1%
CCOc1ccc(C(=O)N2CCN3C(=O)c4ccccc4C23c2ccccc2)cc1 (stereo not given)	61.1%
O=C(c1ccc(SC(F)(F)F)cc1)N1CCN2C(=O)c3ccccc3C12c1ccc(Cl)cc1 (stereo not given)	4.43% (active)
